Experimental findings from PubChem BioAssay (Tox21) are described below.

Values joined by “and” are separate entries in the source; they are usually repeats but may differ in a detail not shown here. Equal entries are not always repeated. Inconclusive results are not listed. Active and inactive are the calls of the source. Unless noted, the call rests on the fitted dose curve; in most records, active means well fitted curve in the direction sought with a large enough effect in the repeat runs; inconclusive means weak or mixed curves; inactive means no such curve, though single readings can be large; an effect the other way counts as inactive or inconclusive.

A short description of assay [1]: A CellTox Green Cytotoxicity Assay to monitor cytotoxicity in HepG2 cells - 8 hour (AID 1224890). Further: nearly all actives have a fitted effect of over 45% in size. The procedure, abridged: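 HepG2, 600 cells/well premixed w/ CellTox Green; 5 h settle, 37 C/5% CO2; pintool cpd add (DMSO); 37 C, 40 h; fluorescence read at 0, 8, 16, 24, 32, 40 h.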
The nature of assay [2]: qHTS assay to identify small molecule antagonists of the estrogen receptor alpha (ER-alpha) signaling pathway using the BG1 cell line in the presence of 0.1 nM 17-beta-estradiol - cell viability counter screen (AID 1259241). Further: nearly all actives have a fitted effect of over 40% in size. Further: potency means the concentration at half of the fitted maximal effect. In short, it runs like this:
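Cells were plated and left 24 hr, compounds in DMSO were pinned in, 17beta-estradiol was added to 0.1 nM final, and after 22 hr CellTiter-Fluor reagent was added for 30 min before fluorescence was read.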

The target in assay [3] is Estrogen receptor (Homo sapiens) (UniProt P03372). In words: qHTS assay to identify small molecule antagonists of the estrogen receptor alpha (ER-alpha) signaling pathway using the BG1 cell line in the presence of 0.1 nM 17-beta-estradiol (AID 1259244). Further: nearly all actives have a fitted effect of over 50% in size. The procedure, abridged: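 Luminescence after ONE-Glo (30 min, room temperature) measured ERE-luciferase activity in VM7Luc4E2 cells treated 22 h with compound and 0.1 nM final 17beta-estradiol as stimulator.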
On the technique in general: In qHTS, concentration-response curves come from the screen itself.

Assay [4] is described as follows: qHTS assay to identify small molecule phospholipidosis (PLD) inducers (AID 1259344; active means well fitted curve in the direction sought with a large enough effect; an effect the other way counts as inactive or inconclusive). The procedure, abridged:
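Accumulated phospholipid, stained red by LipidTOX during 24 h compound treatment of HepG2 cells at 37 C, is quantified from images as pit number and intensity, normalised per cell using Hoechst-stained nuclei.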

Assay [5] can be described thus: qHTS assay to identify small molecule HDAC inhibitors (AID 1259364).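 Further: wild-type HCT-116 cells with endogenous class I/II HDAC activity; top concentration of the series differs between compounds; nearly all actives have a fitted effect of over 45% in size.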 The procedure, abridged: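 HCT-116 (wild type), 1,500 cells/well, overnight; compound 2 hr 37C 5% CO2; HDAC-Glo I/II reagent 30 min RT; luminescence readout.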
Assay [6] can be described thus: qHTS assay to identify small molecule HDAC inhibitors - cell viability counter screen (AID 1259365). Further: series mostly up to about 92 µM; nearly all actives have a fitted effect of over 50% in size. In short, it runs like this:
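Counter screen in wild-type HCT-116 cells: compounds dissolved in DMSO are pin-transferred onto overnight-plated cells and left 2hr at 37C. ATP-based CellTiter-Glo luminescence then measures viable cells.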

Assay [7] is described as follows: qHTS assay to identify small molecule agonists of the sonic hedgehog signaling (Shh) pathway - cell viability counter screen (AID 1259366). Further: nearly all actives have a fitted effect of over 50% in size. Further: potency means the concentration at half of the fitted maximal effect. The procedure, abridged:
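Cells are plated at 2,000 per well and left 4hr at 37C, 5% CO2 before compound addition. After 23hr of treatment, CellTiter-Fluor reagent is added for 1hr at 37C and fluorescence is measured.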

A short description of assay [8]: qHTS assay to identify small molecule antagonists of the sonic hedgehog signaling (Shh) pathway - cell viability counter screen (AID 1259367). Further: nearly all actives have a fitted effect of over 55% in size. Further: potency means the concentration at half of the fitted maximal effect. In short, it runs like this:
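CellTiter-Fluor signal in conditioned medium-stimulated 3T3 Gli1-Luc cells, 23 hr compound exposure, 37C.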

The nature of assay [9]: qHTS assay to identify small molecule agonists of the sonic hedgehog signaling (Shh) pathway (AID 1259368; calls by dose curve;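 further: NIH/3T3-derived 3T3Gli1-Luc cells carrying a stable Gli1-driven firefly luciferase reporter; series mostly up to about 92 µM; nearly all actives have a fitted effect of over 15% in size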). The procedure, abridged:
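Read-out: firefly luciferase luminescence from a Gli1 response element reporter stably integrated in NIH/3T3-derived 3T3Gli1-Luc cells, measured 30 min at room temperature after reagent addition. Compound exposure lasted 24 hr at 37 C, 5% CO2.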

The nature of assay [10]: qHTS assay to identify small molecule antagonists of the sonic hedgehog signaling (Shh) pathway (AID 1259369; calls by dose curve; further: nearly all actives have a fitted effect of over 45% in size). In short, it runs like this:
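Luminescence readout: firefly Luc under Gli1 response element in 3T3Gli1-Luc cells (NIH/3T3 clone). Antagonist mode, stimulation by conditioned medium; compound exposure 24hr at 37 C, 5% CO2.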

Assay [11] deals with Estrogen receptor beta (Homo sapiens) (UniProt Q92731). In words: qHTS assay to identify small molecule agonists of the estrogen receptor beta (ER-beta) signaling pathway (AID 1259377; active means well fitted activation curve with a large enough effect in the signal ratio in the repeat runs, not every such curve was filed as active; the % refers to the signal ratio). The procedure, abridged: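 Agonist mode cell assay in GripTite HEK293T cells expressing an ER-beta fusion that drives beta-lactamase from an Upstream Activator Sequence; 16 hr compound exposure at 37C, then 2 h LiveBLAzer B/G FRET substrate at room temperature, fluorescence read-out.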

Assay [12] in a line: qHTS assay to identify small molecule agonists of the androgen receptor (AR) signaling pathway in the presence of an antagonist - cell viability counter screen (AID 1259379). Further: nearly all actives have a fitted effect of over 25% in size. Further: potency means the concentration at half of the fitted maximal effect. In short, it runs like this:
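Viability counter screen: CellTiter-Fluor fluorescence, measured in the same wells as the luciferase read-out. MDA-kb2 cells, 3,000/well, with nilutamide at 3.0uM final and compounds at 15 concentrations, 16 hr at 37C, 0% CO2.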

The nature of assay [13]: qHTS assay to identify small molecule agonists of the estrogen receptor beta (ER-beta) signaling pathway - cell viability counter screen (AID 1259380). Further: nearly all actives have a fitted effect of over 30% in size. The procedure, abridged: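 Luminescence read-out (CellTiter-Glo, 30 min, room temp) taken in the same wells as the beta-lactamase reporter assay; ER-beta-UAS-bla HEK293T cells exposed to DMSO-dissolved compounds for 16 hr at 37C in 2% charcoal-stripped FBS medium.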

A short description of assay [14]: qHTS assay to identify small molecule antagonists of the estrogen receptor beta (ER-beta) signaling pathway - cell viability counter screen (AID 1259382).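 Further: HEK293T cells carrying ER-beta-UAS-bla reporter stimulated with estradiol; series mostly up to about 92 µM; nearly all actives have a fitted effect of over 55% in size.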 In short, it runs like this: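 Luminescent ATP read-out (CellTiter-Glo, 30 min, RT) taken in the same wells as the bla reporter assay. HEK293T ER-beta-UAS-bla cells in 2% charcoal-stripped FBS were exposed to compounds with 1nM E2 for 16 hr at 37C.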

Assay [15] can be described thus: qHTS assay to identify small molecule agonists or antagonists of the thyroid stimulating hormone receptor (TSHR) signaling pathway - wild type cell line counter screen (AID 1259384; calls by dose curve). In short, it runs like this:
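Counter screen in untransfected Hek293: compounds (15-point titration, triplicate) plus phosphodiesterase inhibitor Ro20-1724 added after 18 h plating; 30 min RT. Intracellular cAMP via competitive d2/cryptate immunoassay, 1 h incubation.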

Assay [16] in a line: qHTS assay to identify small molecule antagonists of the androgen receptor (AR) signaling pathway using the MDA cell line in the presence of 0.5 nM R1881 - cell viability counter screen (AID 1259242). Further: nearly all actives have a fitted effect of over 45% in size. In short, it runs like this: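 Live-cell protease fluorescence, CellTiter-Fluor, 30 min at 37C. Cells: MDA-kb2, 3,000/well, preincubated 5 hr. Compounds plus 0.5 nM R1881 final, 16 hr, 37C, 0% CO2.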

The target in assay [17] is Androgen receptor (Homo sapiens) (UniProt P10275). In words: qHTS assay to identify small molecule antagonists of the androgen receptor (AR) signaling pathway using the MDA cell line in the presence of 0.5 nM R1881 (AID 1259243). Further: nearly all actives have a fitted effect of over 50% in size. In short, it runs like this: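 MDA-kb2, MMTV-luc (AR/GR elements); 3,000 cells/well; cpd + 0.5 nM R1881 final; 16 hr 37C, 0% CO2; ONE-Glo 30 min RT; luminescence.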

In assay [18] the target is Estrogen receptor beta (Homo sapiens) (UniProt Q92731). In words: qHTS assay to identify small molecule antagonists of the estrogen receptor beta (ER-beta) signaling pathway (AID 1259378; active means well fitted inhibition curve with a large enough effect in the signal ratio in the repeat runs, not every such curve was filed as active; the % refers to the signal ratio). The procedure, abridged: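 Antagonist mode: compounds added to beta-lactamase reporter HEK293T ER-beta-UAS cells stimulated with E2 (1nM final), 16 hr at 37C. LiveBLAzer B/G FRET substrate, 2 hours room temperature, fluorescence read-out.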

Assay [19] addresses Androgen receptor (Homo sapiens) (UniProt P10275). In words: qHTS assay to identify small molecule agonists of the androgen receptor (AR) signaling pathway in the presence of an antagonist (AID 1259381; calls by dose curve; further: nearly all actives have a fitted effect of over 15% in size). In short, it runs like this: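 Luciferase read-out (ONE-Glo, 30min room temperature) in MDA-kb2 MMTV-reporter cells; agonist mode run in presence of AR antagonist nilutamide, 3.0uM final. Compounds tested as 15-point series, 16hr exposure at 37C, 0% CO2.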

Chain of Estrogen receptor (Homo sapiens) (P03372 whole entry, looked up): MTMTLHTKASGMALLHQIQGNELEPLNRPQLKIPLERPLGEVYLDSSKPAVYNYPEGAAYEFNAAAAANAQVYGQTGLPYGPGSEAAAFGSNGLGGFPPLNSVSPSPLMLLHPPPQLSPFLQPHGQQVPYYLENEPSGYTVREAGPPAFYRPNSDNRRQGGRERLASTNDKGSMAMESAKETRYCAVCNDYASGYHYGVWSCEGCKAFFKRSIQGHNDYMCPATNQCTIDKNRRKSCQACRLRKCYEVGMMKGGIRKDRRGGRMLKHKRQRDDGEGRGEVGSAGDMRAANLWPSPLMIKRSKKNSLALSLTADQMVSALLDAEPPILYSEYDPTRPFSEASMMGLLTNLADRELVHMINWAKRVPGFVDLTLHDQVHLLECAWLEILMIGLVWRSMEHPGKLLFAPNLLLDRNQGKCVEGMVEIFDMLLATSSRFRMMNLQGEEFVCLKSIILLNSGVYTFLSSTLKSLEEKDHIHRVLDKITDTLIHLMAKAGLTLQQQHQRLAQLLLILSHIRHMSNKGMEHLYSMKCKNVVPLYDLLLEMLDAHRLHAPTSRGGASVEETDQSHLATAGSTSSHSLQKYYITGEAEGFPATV
Chain of Estrogen receptor beta (Homo sapiens) (Q92731 whole entry, looked up, the tested form may be a part): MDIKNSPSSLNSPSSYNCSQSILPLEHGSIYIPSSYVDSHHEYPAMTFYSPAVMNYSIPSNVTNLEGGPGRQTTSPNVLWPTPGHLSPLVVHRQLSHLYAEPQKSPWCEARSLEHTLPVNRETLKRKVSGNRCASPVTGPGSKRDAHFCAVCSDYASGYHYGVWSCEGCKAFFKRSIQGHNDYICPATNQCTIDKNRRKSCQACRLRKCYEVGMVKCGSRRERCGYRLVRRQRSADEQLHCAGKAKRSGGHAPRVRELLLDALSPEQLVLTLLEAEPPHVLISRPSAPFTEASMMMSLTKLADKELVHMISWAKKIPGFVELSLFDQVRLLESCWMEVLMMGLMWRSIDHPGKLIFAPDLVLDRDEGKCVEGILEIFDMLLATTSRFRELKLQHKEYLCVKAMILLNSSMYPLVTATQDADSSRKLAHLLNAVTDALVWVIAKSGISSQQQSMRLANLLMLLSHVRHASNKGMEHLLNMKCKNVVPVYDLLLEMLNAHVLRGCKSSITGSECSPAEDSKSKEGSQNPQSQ
Chain of Androgen receptor (Homo sapiens) (P10275 whole entry, looked up): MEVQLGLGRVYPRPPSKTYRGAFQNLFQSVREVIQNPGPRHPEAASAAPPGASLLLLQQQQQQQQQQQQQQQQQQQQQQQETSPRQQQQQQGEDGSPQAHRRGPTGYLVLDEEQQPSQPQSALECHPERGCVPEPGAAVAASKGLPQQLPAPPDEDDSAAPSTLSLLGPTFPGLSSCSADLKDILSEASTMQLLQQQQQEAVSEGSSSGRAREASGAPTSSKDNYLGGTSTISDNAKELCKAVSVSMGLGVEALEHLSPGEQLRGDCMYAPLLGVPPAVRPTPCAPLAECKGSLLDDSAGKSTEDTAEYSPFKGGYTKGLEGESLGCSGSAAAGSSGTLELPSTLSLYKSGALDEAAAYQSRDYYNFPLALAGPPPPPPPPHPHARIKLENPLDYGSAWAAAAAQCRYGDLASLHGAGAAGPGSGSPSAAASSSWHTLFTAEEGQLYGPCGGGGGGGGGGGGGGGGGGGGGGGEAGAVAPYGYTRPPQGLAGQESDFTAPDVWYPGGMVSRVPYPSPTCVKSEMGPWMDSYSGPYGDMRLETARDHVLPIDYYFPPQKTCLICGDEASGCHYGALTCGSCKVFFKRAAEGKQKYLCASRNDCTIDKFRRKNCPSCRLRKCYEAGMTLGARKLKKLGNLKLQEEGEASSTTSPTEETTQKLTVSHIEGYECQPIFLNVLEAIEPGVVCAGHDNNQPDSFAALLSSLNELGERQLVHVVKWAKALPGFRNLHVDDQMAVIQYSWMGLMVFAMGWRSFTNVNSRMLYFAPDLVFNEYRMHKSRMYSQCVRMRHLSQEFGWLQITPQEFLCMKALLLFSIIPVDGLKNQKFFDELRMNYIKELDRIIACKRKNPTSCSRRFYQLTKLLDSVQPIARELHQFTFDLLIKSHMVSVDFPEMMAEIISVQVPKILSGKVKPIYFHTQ

Turning to `CCOC(=O)n1ccn(C)c1=S`, the call in [1], in [4], in assay [6], in assay [9], in assay [14] and in [15] was inactive. Moreover, the Potency entry in assay [2], in [3], in assay [5], in [7], in [8] and in assay [10] was “inactive” in each case. Besides, the Potency result in assay [11], in [12] and in assay [13] was “inactive” each time.

As to `C=Cc1ccc(C)cc1`, the result in [1], in [6], in [9], in assay [14] and in assay [15] was inactive. Moreover, the Potency result in [2], in assay [16], in assay [5], in assay [7], in [8] and in [11] was “inactive” in each case. For the same compound, the Potency result in [12] and in assay [13] was “inactive” in each case.

In the case of `CCCCCC(=O)O`, the call in [1], in [6], in assay [9], in assay [14] and in [15] was inactive. Also, the Potency entry in [16], in assay [17], in assay [3], in assay [5], in assay [7] and in assay [8] was “inactive” throughout. The Potency entry in assay [11], in assay [18], in assay [12], in assay [13] and in assay [19] was “inactive” in each case.

On to `CC(C)c1cccc(C(C)C)c1`, for which the compound was classed as inactive in [1], in [6], in assay [9], in [14] and in assay [15]. Also, the Potency entry in assay [2], in assay [3], in assay [5], in assay [7], in [8] and in [12] was “inactive” throughout. In addition, in assay [13], the Potency entry is “inactive”.

With `C=C(C)[C@H]1CC=C(C)C(=O)C1`, the compound was called inactive in assay [1], in assay [6], in assay [9], in [14] and in [15]. Moreover, the Potency result in assay [2], in [5], in [7], in assay [8], in assay [11] and in assay [18] was “inactive” in each case. In addition, the Potency result in [12] and in assay [13] was “inactive” throughout.

Take `C=CC[N+](C)(C)CC=C`: the compound was called inactive in assay [1], in assay [6], in assay [9], in assay [14] and in assay [15]. Further, the Potency result in assay [2], in [16], in [5], in assay [7], in [8] and in assay [10] was “inactive” in each case. Moreover, the Potency result in assay [11], in [18], in assay [12] and in assay [13] was “inactive” throughout.

For `O=S(=O)(O)c1ccc(N=Nc2c(O)ccc3cc(S(=O)(=O)O)ccc23)cc1`, the result in assay [1], in assay [6], in assay [9] and in assay [14] was inactive. The Potency in assay [2] is 30.8 µM (active) and 27.3 µM (active); in [7], 30.8 µM (active) and 30.6 µM (active); in [8], 27.4 µM (active) and 27.3 µM (active); in assay [12], 54.7 µM (active) and 30.6 µM (active). Also, the Potency result in [3], in assay [5] and in [13] was “inactive” each time.

On to `CN(C)c1ccc(Cc2ccc(N(C)C)cc2)cc1`, for which the outcome in assay [1], in [6], in assay [9], in assay [14] and in assay [15] was inactive. The Potency entry in assay [2], in [16], in assay [5], in assay [7], in assay [8] and in assay [10] was “inactive” throughout. Further, the Potency entry in [11], in [18], in assay [12] and in assay [13] was “inactive” each time.

For the compound `OC1C(O)C(O)C(O)C(O)C1O` (stereo unspecified), the result in assay [1], in assay [4], in [6], in assay [9], in [14] and in [15] was inactive. The Potency result in [2], in assay [3], in assay [5], in [7], in assay [8] and in assay [12] was “inactive” in each case. The Potency result in assay [13] is “inactive”.

Take `CC(=O)CCC=C(C)C`: the outcome in [1], in [6], in assay [9], in assay [14] and in [15] was inactive. Besides, the Potency result in [16], in assay [3], in [5], in [7], in assay [8] and in assay [10] was “inactive” in each case. In addition, the Potency entry in assay [12] and in [13] was “inactive” in each case.
